Only some compounds are listed: those with a hit (about 3.4% of all), similar ones and a draw of the others.
TMEM16A act: mouse TMEM16A channel activation, primary screen; Q8BHY3; HEK293 TMEM16A/YFP-H148Q/I152L, iodide quench fluorescence; stronger effect = lower value; B-score at 10 µM; 0.3% of 340,000 active;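 active = fluorescence-ratio B-score plate-corrected deviation score at least 3 library SD below zero, with starting fluorescence score within 5 deviations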;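 note: channel opened by trigger with iodide after compound preincubation; score built on the fluorescence ratio of max minus min over baseline; more negative score means more quench and so TMEM16A activation or potentiation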
MEKK2 WT-MEK5: raises or lowers MEK5 binding to wildtype human MEKK2 PB1 domain | binding response (% of control), % at 10 µM | Q9Y2U5 | 1.1% of 290,000 active | bead flow cytometry, Alexa488-MEK5 binding to MEKK2 WT; actives lie on both sides | AID 1531; in the data active = binding response below about 67% or above about 130%
MEKK2 mut-MEK5: signal of MEK5 binding to mutant human MEKK2 PB1 domain; percent response, % at 10 µM; 0.35% of 290,000 active; bead flow cytometry, Alexa488-MEK5 binding to MEKK2 mutant; in the data active = percent response above about 24%, passing the limit was not always enough
ANO1 block: mouse TMEM16A channel inhibition, primary screen. Q8BHY3. HEK293 TMEM16A/YFP iodide influx fluorescence, ionomycin. normalized B-score (activity score, 25-100; higher = stronger inhibition) at 10 µM. 1.2% of 310,000 active;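 active = ratio plate-corrected score three or more library SD toward inhibition, starting fluorescence score within five deviations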;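 note: score derived from kinetic fluorescence span divided by baseline fluorescence per well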
MEKK3 PB1 HTS: MEKK3-MEK5 PB1 interaction, increase or decrease; Q99759; bead-based flow cytometry, Alexa488-MEK5 binding to MEKK3; actives lie on both sides; 0 = blocked by unlabeled MEK5, 100 = vehicle; binding response (% of control), % at 10 µM; 1.4% of 290,000 active; AID 1529;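 active = binding response more than 3 SD above or below the average of its plate-row segment, actives on both sides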;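 note: Alexa488 bead fluorescence after subtracting the streptavidin-only scavenger bead signal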
NTR1 ag: agonists of human neurotensin receptor NTR1 | P30989 | NTR1-U2OS beta-arrestin-GFP spot imaging, agonist mode | activation, % at 20 µM | 0.17% of 330,000 active | AID 493036;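 active = activation at or above 40% of the spot to cytoplasm intensity ratio, with at least 20 cells analyzed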;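 note: 0% = DMSO without peptide and 100% = 100 nM NTR1 peptide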
Target sequence (P30989 whole entry, looked up): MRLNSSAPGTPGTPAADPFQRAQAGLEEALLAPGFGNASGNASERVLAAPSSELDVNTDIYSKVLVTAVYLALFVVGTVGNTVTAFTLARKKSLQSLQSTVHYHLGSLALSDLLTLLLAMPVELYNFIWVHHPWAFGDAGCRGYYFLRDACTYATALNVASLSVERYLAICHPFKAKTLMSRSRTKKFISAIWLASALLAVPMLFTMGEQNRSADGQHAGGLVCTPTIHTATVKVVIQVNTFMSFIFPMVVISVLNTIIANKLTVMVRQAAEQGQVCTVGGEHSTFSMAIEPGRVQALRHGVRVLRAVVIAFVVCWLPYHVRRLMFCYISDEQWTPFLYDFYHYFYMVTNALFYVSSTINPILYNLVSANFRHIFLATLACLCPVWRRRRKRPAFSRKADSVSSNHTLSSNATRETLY
MEKK2wt confirm: raises or lowers MEK5 binding to wildtype human MEKK2, retest; binding response (% of control), % at 10 µM; shares compounds with MEKK3 PB1 HTS; 2.4% of 5,900 active; bead flow cytometry, Alexa488-MEK5 binding to MEKK2 WT; actives lie on both sides; AID 1892; in the data active = binding response below about 16% or above about 210%; inactive = in between
MEKK2mut confirm: signal of MEK5 binding to mutant human MEKK2, retest. shares compounds with MEKK3 PB1 HTS. bead flow cytometry, Alexa488-MEK5 binding to MEKK2 mutant. percent response, % at 10 µM. 2% of 5,900 active; in the data active = percent response mostly above about 71%, no sharp cut-off; inactive = mostly below about 38%;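 note: higher means compound restores mutant binding toward wildtype level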
MEKK3 confirm: MEKK3-MEK5 PB1 inhibition, single concentration confirmation | shares compounds with MEKK3 PB1 HTS | bead flow cytometry, Alexa488-MEK5 binding to MEKK3; stronger effect = lower value | binding response (% of control), % at 10 µM | 1.8% of 5,900 active;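 active = binding response below 72% of control, or above a set upper limit, though filed actives all read lower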;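 note: 100% = DMSO only wells and 0% = binding blocked by excess unlabeled MEK5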
* hit, by the source's call; i = inactive; nt = no result shown; [ ] = another dose, or the depositor's remark.

SMILES	TMEM16A act	MEKK2 WT-MEK5	MEKK2 mut-MEK5	ANO1 block	MEKK3 PB1 HTS	NTR1 ag	MEKK2wt confirm	MEKK2mut confirm	MEKK3 confirm
Cc1cc(-c2ccccc2)nc(=O)[nH]1	nt	117.0	3.0	i	130.0*	-2.4	102.0	7.0	106.0
CCN(CC)CC(=O)N1c2ccccc2Sc2ccccc21	i	103.0	3.0	i	103.0	-0.4	nt	nt	nt
O=S(=O)(c1ccc(F)c(F)c1F)N1CCN(C(=S)NC2CC3CCC2C3)CC1 (stereo unspecified)	i	72.0	-14.0	i	64.0*[inhibitor]	5.2	99.0	1.0	95.0
CCC(C)c1ccc(OCC(=O)Nc2ccc3[nH]c(=O)[nH]c3c2)cc1 (stereo unspecified)	i	111.0	1.0	i	198.0*	0.7	106.0	5.0	105.0
Cc1ccc(Cn2ncc3c(N4CCN(C)CC4)ncnc32)cc1	i	104.0	5.0	i	103.0	0.0	nt	nt	nt
COc1cc(OC)c(C(=O)OC(C)C(=O)NCc2ccc3c(c2)OCO3)cc1OC (stereo unspecified)	i	nt	nt	nt	nt	0.3	nt	nt	nt
O=C1N(Cc2cccc(Cl)c2)C[C@@H]2C[C@@H](c3c[nH]c4ccccc34)N3CCC[C@@]123	-4.64*	nt	22.0	i	63.0*[inhibitor]	-1.3	84.0	-10.0	72.0
CN1CCN(c2ccccc2NC(=O)c2cccc(OCc3ccccc3)c2)CC1	i	137.0*	21.0	i	111.0	2.4	137.0	19.0	105.0
CCCOc1cccc(-c2cc(C(=O)N/N=C/c3ccccn3)c3ccccc3n2)c1	i	97.0	2.0	i	103.0	7.1	nt	nt	nt
NC(=NCCCCCCN=C(N)/N=C(\N)Nc1ccc(Cl)cc1)/N=C(\N)Nc1ccc(Cl)cc1	i	345.0*	96.0*	i	113.0	18.4	268.0*	121.0*	113.0
NC(=O)C1CCN(c2nc(-c3cccs3)cs2)CC1	i	nt	nt	nt	nt	-2.0	nt	nt	nt
COc1ccccc1-n1c(SCC(=O)c2ccc(O)cc2O)nc2cc([N+](=O)[O-])ccc21	i	88.0	-2.0	i	93.0	9.7	nt	nt	nt
CCc1ccccc1NC(=O)c1cc(=O)c2ccccc2o1	i	91.0	-9.0	i	93.0	0.9	nt	nt	nt
Cc1ccc(-c2csc(N(CCCN(C)C)C(=O)c3ccco3)n2)cc1	i	202.0*	30.0	i	114.0	1.1	183.0	49.0	107.0
CN(C(=O)c1ccc(NC(=O)C2CCCN(C(=O)OC(C)(C)C)C2)cc1)C1CCCCC1 (stereo unspecified)	i	nt	nt	nt	nt	4.3	nt	nt	nt
CN(CCc1cn[nH]c1)Cc1nc(Cc2ccccc2F)no1	i	99.0	1.0	i	99.0	-0.8	nt	nt	nt
Cc1onc(-c2ccccc2)c1C(=O)Nc1nncs1	i	98.0	-4.0	i	99.0	1.0	nt	nt	nt
CCOC(=O)c1ccc(NS(=O)C23CC4CC(CC(C4)C2)C3)cc1 (stereo unspecified)	i	-6.0*[inhibitor]	-35.0	i	97.0	1.3	105.0	-1.0	103.0
CCCCNC(=S)Nc1ccc(F)cc1	i	97.0	-5.0	i	98.0	0.3	nt	nt	nt
Cc1ccc2c(c1)N(C(C)C(=O)NCc1cccs1)C(=O)CO2 (stereo unspecified)	i	107.0	7.0	i	104.0	1.0	nt	nt	nt
COc1ccc(N(C=O)C(C(=O)Nc2c(C)cccc2C)c2ccccc2)cc1 (stereo unspecified)	i	nt	nt	i	nt	-0.6	nt	nt	nt
CC(=O)N1/C(=C/c2ccc(N(C)C)cc2)C(=O)c2ccccc21	i	36.0*[inhibitor]	-12.0	nt	55.0	nt	38.0	-20.0	83.0
COC(=O)Nc1nn(Cc2ccccc2F)cc1Br	i	82.0	-10.0	i	74.0*[inhibitor]	0.1	104.0	8.0	104.0
